# Source: PubChem
# FGF22 binding = binders of human FGF22 protein, primary screen, FGF22 synaptogenesis inhibitor project, biophysical, thermal shift, single point; Fibroblast growth factor 22 (Homo sapiens), Q9HCT0; recombinant FGF22 thermal shift, SYPRO orange fluorescence; percent of sucrose octasulfate shift, DMSO zero; activity (Tm shift, normalised), % at 9.99 µM; 340,000 tested, 1.5% active;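 active means mean Tm shift, scaled 0 neutral to 100 positive control, at about 1.3% or above, every replicate too, limit read from the data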
# ERAP1 HTS inh = human ERAP1 aminopeptidase inhibitors, primary screen, biochemical, single point, plate reader; Endoplasmic reticulum aminopeptidase 1 (Homo sapiens), Q9NZ08; recombinant ERAP1, Leu-AMC fluorescence, 60 min; inhibition, % at 10.7 µM; 340,000 tested, 0.15% active;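 active means mean replicate inhibition of at least 30%, or all replicates individually reaching that 30% level; inactive means mean below 30% and not every replicate reaching it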;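 further: 0% = neutral control wells and 100% = L-leucinethiol positive control wells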
# SIRT5 inh = SIRT5 desuccinylase inhibitors, primary screen, biochemical, fluorescence imaging, single point, set 5; AID 652115, 2013; 330,000 tested, 1.1% active; Purified SirT5, succinyl-peptide AMC, trypsin-coupled fluorescence; inhibition, % at 15 µM; NAD-dependent protein deacylase sirtuin-5, mitochondrial (Homo sapiens), Q9NXA8; in the data active means inhibition above about 15%
# Target sequence (Q9NXA8 whole entry, looked up): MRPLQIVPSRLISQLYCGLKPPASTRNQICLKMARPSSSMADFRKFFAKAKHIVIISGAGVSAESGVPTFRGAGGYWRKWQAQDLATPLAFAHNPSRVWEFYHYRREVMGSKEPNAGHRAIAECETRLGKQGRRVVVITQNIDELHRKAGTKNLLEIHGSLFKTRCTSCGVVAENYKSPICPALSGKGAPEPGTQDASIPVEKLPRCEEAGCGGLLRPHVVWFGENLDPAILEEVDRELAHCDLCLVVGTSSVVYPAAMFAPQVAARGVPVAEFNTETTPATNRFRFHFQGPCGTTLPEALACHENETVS
# CASP6 VEID inh = human caspase-6 inhibitors, primary screen, biochemical, VEID-R110 fluorescence, single point, set 2; P55212; purified caspase-6, Z-VEID-R110 cleavage fluorescence; inhibition, % at 12.5 µM; 350,000 tested, 0.53% active; AID 686996, 2013;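 active means mean inhibition across replicates at least about 35%, with every replicate also reaching that limit, limit read from the data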;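 further: 0% = median of neutral control wells and 100% = no fluorescence left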
# Numbers without * were called inactive; . = no result shown. In the library only some 3.1% were active in any assay of this set; here they are far more common.
SMILES,FGF22 binding,ERAP1 HTS inh,SIRT5 inh,CASP6 VEID inh
Cc1ccc(CC(=O)NCC(O)c2ccccc2)cc1 (stereo not given),0,-4,-3,-1
COc1ccc(OC(=O)Cc2cccc3ccccc23)cc1,0,1,15*,2
O=C(Nc1ccc(Cl)c(Cl)c1)N[C@@H]1CC[C@H](CCNC(=O)c2ccc(F)cc2)O[C@H]1CO,0,-1,-6,-1
Cc1ccc(S(=O)(=O)N2[C@@H](c3ccc(F)cc3)C(C(=O)O)=CC[C@H]2c2ccc(Cl)cc2)cc1,1.6*,21,3,7
N#Cc1ccc(-c2ccc3c(c2)[C@@H]2[C@@H](CCN2C(=O)C2CC2)[C@@H](CO)N3)cc1,0,1,-8,-1
O=C(O)CSCc1nc2ccccc2[nH]1,44*,4,2,-2
Cn1c(-c2ccccn2)[n+](C)c2ccccc21,43*,0,-9,2
O=C(Nc1ccccc1)C1CCN(S(=O)(=O)c2ccc3c(c2)OCCO3)CC1,0,1,0,36*
COc1ccccc1CNC(=O)C[C@@H]1C[C@@H]2c3cc(NC(=O)c4ccc5c(c4)OCO5)ccc3O[C@@H]2[C@H](CO)O1,0,0,3,0
COc1ccccc1C(=O)Nc1ccc2c(c1)OC[C@H](C)N(C)C[C@H](C)[C@@H](OC)CN(C)C2=O,0,2,-3,2
COCCN(C(=O)CSc1nnc(-c2ccccc2F)n1C)c1c(N)n(Cc2ccccc2)c(=O)[nH]c1=O,43*,4,-1,1
CO[C@@H]1CC[C@@H]2CCOc3ccc(C#N)cc3C(=O)N(C)CCCC(=O)N(C)C[C@@H]1O2,0,1,4,5
NC(=O)c1ccc(=O)n(C2OC(CO)C(O)C2O)c1 (stereo not given),44*,-3,-4,-2
CCCN1[C@@H]2Cn3c(ccc(-c4ccncc4)c3=O)[C@H]1[C@@H](C(=O)NCCc1cn(C)cn1)[C@@H]2CO,0,-2,-5,-1
CCOc1cc(CNc2ncn[nH]2)ccc1OCC(=O)NC(C)(C)C,43*,-1,0,-2
COc1ccc(C(=O)N/C(=C\c2cc(OC)c(OC)cc2[N+](=O)[O-])C(=O)NCC(=O)O)cc1,43*,2,7,-2
Cc1cccc(Nc2nc(N)c([N+](=O)[O-])c(NCCO)n2)c1,0,0,-1,6
Cc1cccc(S(=O)(=O)N(C)C[C@H]2OCc3ccccc3-c3c(n(C)c4ccccc34)C(=O)N([C@H](C)CO)C[C@H]2C)c1,0,1,18*,-1
CCOc1ccc2oc(C(=O)OCC(=O)N(CC(C)C)c3c(N)n(Cc4ccccc4)c(=O)[nH]c3=O)c(C)c2c1,0,-2,1,15
CO[C@@H]1CN(C)C(=O)c2cc(NS(=O)(=O)c3ccccc3)ccc2OC[C@@H](C)N(Cc2ccccn2)C[C@@H]1C,0,-1,0,0
Cc1ccc(S(=O)(=O)Nc2ccc3c(c2)C(=O)N([C@@H](C)CO)C[C@H](C)[C@@H](CN(C)S(=O)(=O)c2ccc(F)cc2)OCCCC[C@@H](C)O3)cc1,0,2,15,-2
CN1C(=O)c2cc(NC(=O)c3cccs3)ccc2OC[C@H]2O[C@@H](CC(=O)Nc3ccc4c(c3)COC4)CC[C@@H]21,0,2,-3,-3
CCCCCCCCCCCCCCCC[n+]1ccccc1,0,75*,6,-120
CCC(=O)N(C)C[C@@H]1Oc2cc(-c3cncnc3)ccc2S(=O)(=O)N([C@@H](C)CO)C[C@H]1C,.,5,-6,3
CN(C)CC(=O)Nc1ccc2c(c1)[C@@H]1C[C@H](CC(=O)NCc3ccccc3F)O[C@H](CO)[C@@H]1O2,0,.,.,.
C[C@H](CO)N1C[C@H](C)[C@H](CN(C)C(=O)Nc2ccc(C(F)(F)F)cc2)Oc2c(NC(=O)Nc3ccc(C(F)(F)F)cc3)cccc2C1=O,0,.,.,.
O=C(NCC1COc2ccccc2O1)c1ccc(F)c(S(=O)(=O)N2CCOCC2)c1 (stereo not given),0,0,-4,52*
